The results in this text go back to PubChem BioAssay (NCATS).

The structures appear in SMILES notation. Records with an inconclusive call do not appear. Calls of active or inactive are those of the source. Calls follow the shape of the dose curve; as a rule, active = well fitted curve in the direction sought with a large enough effect; inconclusive = small, poorly fitted or top-dose-only effect, or another doubt; inactive = no such curve, though single readings can be large; an effect the other way counts as inactive or inconclusive.

Calcium and integrin-binding protein 1 (Homo sapiens), sequence (Q99828 whole entry, looked up): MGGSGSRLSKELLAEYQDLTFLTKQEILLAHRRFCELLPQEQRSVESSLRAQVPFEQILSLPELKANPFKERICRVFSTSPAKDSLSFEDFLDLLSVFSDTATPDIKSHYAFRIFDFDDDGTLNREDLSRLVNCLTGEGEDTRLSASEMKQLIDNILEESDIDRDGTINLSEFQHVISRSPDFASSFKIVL

Test system in the first test: not listed separately
Nature of the test: Primary qHTS for inhibitors of La Crosse Virus (LACV) - induced cell death in SH-SY5Y cells (AID 1508616).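 Also: top concentration of the series differs between compounds; 0% = infected DMSO wells and 100% = uninfected DMSO wells; higher means more rescue of cells from virus-induced death.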 The note with it: SH-SY5Y LACV cytopathicity rescue, ATP luminescence, 6 d; series mostly up to 4.29 µM; activity change: at the top concentration. In outline: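 SH-SY5Y cells (6000/well) plated 24 h, then given compounds by pin transfer and LACV at 0.01 MOI for 6 days at 37C. Viability measured by ATPLite luminescence, normalized to infected DMSO and uninfected DMSO.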
In general terms: In qHTS, concentration-response curves come from the screen itself.
On to `CN[C@H](CC(C)C)C(=O)N[C@H]1C(=O)N[C@@H](CC(N)=O)C(=O)N[C@@H]2C(=O)N[C@H]3C(=O)N[C@H](C(=O)N[C@H](C(=O)O)c4cc(O)cc(O)c4-c4cc3ccc4O)[C@H](O)c3ccc(c(Cl)c3)Oc3cc2cc(c3O[C@@H]2O[C@H](CO)[C@@H](O)[C@H](O)[C@@H]2O[C@H]2C[C@](C)(N)[C@H](O)[C@H](C)O2)Oc2ccc(cc2Cl)[C@H]1O`, for which the “activity change” value is 22.6% [at 9.63 µM] (inactive).

Turning to `CCCCC(=O)O[C@]1(C(=O)CO)[C@@H](C)C[C@H]2[C@@H]3CCC4=CC(=O)C=C[C@]4(C)[C@@]3(F)[C@@H](O)C[C@@]21C`, the “activity change” value is 38.9% (inactive).

As to `N[C@H]1CN(c2c(F)cc3c(=O)c(C(=O)O)cn(C4C[C@@H]4F)c3c2Cl)CC12CC2` (some centres not stated), the “activity change” value is -10.8% (inactive).

Turning to `CC1(C)O[C@@H]2C[C@H]3[C@@H]4CCC5=CC(=O)C=C[C@]5(C)[C@@H]4[C@@H](O)C[C@]3(C)[C@]2(C(=O)CO)O1`, the “activity change” value was -5.43% (inactive).

Turning to `COc1ccc2cc([S+]([O-])Cc3ncc(C)c(OC)c3C)nc2c1`, the “activity change” value was -7.51% [at 9.63 µM] (inactive).

Regarding `Cc1ccc(-n2[nH]c(C)c(N=Nc3cccc(-c4cccc(C(=O)O)c4)c3O)c2=O)cc1C`, the “activity change” value is 3.13% (inactive).

With `O=c1[nH]c(=O)n([C@H]2C[C@@H](O)[C@@H](CO)O2)cc1C=CBr`, the “activity change” value is 1.32% [at 9.63 µM] (inactive).

`Cc1cn([C@@H]2O[C@H](CO)[C@@H](O)[C@H]2F)c(=O)[nH]c1=O`: the “activity change” value is 2.55% (inactive).

Turning to `Cc1ccccc1C(=O)Nc1ccc(C(=O)N2CCCC(O)c3cc(Cl)ccc32)c(C)c1` (configuration not stated), the “activity change” value was 37.1% (inactive).

As to `CCn1c(=O)c2c(nc(C=Cc3ccc(OC)c(OC)c3)n2C)n(CC)c1=O`, the “activity change” value is 16.9% (inactive).

Take `Nc1ccn(C2CO[C@H](CO)O2)c(=O)n1` (some centres not stated): the “activity change” value is -4.94% (inactive).

The next test has as its target Calcium and integrin-binding protein 1 (Homo sapiens) (UniProt Q99828). Briefly: Confirmatory qHTS for Identification of Calcium Integrin Binding Protein 1 (CIB1) Competitor (AID 1508617). Also: nearly all actives have a fitted effect of over 65% in size. Also: potency is read from the fitted curve at half-maximal effect. As to activity change, negative = inhibition: % is scaled to controls: 0 for no effect and ±100 for the full control effect. The note with it: CIB1 binding competition assay, biochemical qHTS; series mostly up to 114 µM; activity change, negative = inhibition: at the top concentration. Summed up: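 Confirmatory qHTS measures displacement of a FITC-alphaIIb peptide (100 nM) from CIB1-GST (1 uM) by fluorescence polarization. Calcium-containing HEPES buffer, pH 7.4; two 15 min room-temperature incubations.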
Turning to `Cc1coc2c1C(=O)C(=O)c1c-2ccc2c(C)cccc12`, the Potency is 39.8 µM (active).

On to `C[C@@H](NCc1cc2ccccc2[nH]1)c1cccc2ccccc12`, for which the “activity change, negative = inhibition” value is -11.8% (inactive).

In the case of `CN(C)CCN1C(=O)c2cccc3cc(N)cc(c23)C1=O`, the “activity change, negative = inhibition” value was -17.3% (inactive).

`O=C1c2cccc(O)c2C(=O)c2c(O)cc(CO)cc21`: the “activity change, negative = inhibition” value was -8.94% (inactive).

Turning to `CN1CCCN(C(=O)c2cccc(-c3ccc(C=C4C(=O)Nc5ccc(Cl)cc54)o3)c2)CC1`, the Potency was 35.5 µM (active).

For the molecule `NC(=O)c1ncn([C@@H]2O[C@H](CO)[C@@H](O)[C@@H]2O)c1O`, the “activity change, negative = inhibition” value was 6.92% (inactive).

For the next test the target is unchanged. Briefly: Primary qHTS for Identification of Calcium Integrin Binding Protein 1 (CIB1) Competitor (AID 1508620). Also: top concentration of the series differs between compounds; % is scaled to controls: 0 for no effect and ±100 for the full control effect. The note with it: CIB1-GST / FITC-alphaIIb peptide fluorescence polarization; series mostly up to 57.7 µM; activity change, negative = inhibition: at the top concentration. In outline: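 Fluorescence polarization competition: GST-tagged CIB1 (1 uM final) preincubated with compound 15 min at room temperature, then FITC-labelled alphaIIb peptide (100 nM final) added. After 15 min at room temperature, polarization read at Ex 480/Em 540.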
With `Cc1coc2c1C(=O)C(=O)c1c-2ccc2c(C)cccc12`, the “activity change, negative = inhibition” value is -17.8% (inactive).

On to `CN[C@H](CC(C)C)C(=O)N[C@H]1C(=O)N[C@@H](CC(N)=O)C(=O)N[C@@H]2C(=O)N[C@H]3C(=O)N[C@H](C(=O)N[C@H](C(=O)O)c4cc(O)cc(O)c4-c4cc3ccc4O)[C@H](O)c3ccc(c(Cl)c3)Oc3cc2cc(c3O[C@@H]2O[C@H](CO)[C@@H](O)[C@H](O)[C@@H]2O[C@H]2C[C@](C)(N)[C@H](O)[C@H](C)O2)Oc2ccc(cc2Cl)[C@H]1O`, for which the “activity change, negative = inhibition” value was 1.55% (inactive).

In the case of `CC[C@H]1OC(=O)[C@H](C)[C@@H](O[C@H]2C[C@@](C)(OC)[C@@H](O)[C@H](C)O2)[C@H](C)[C@@H](O[C@@H]2O[C@@H](C)C[C@H](N(C)C)[C@@H]2O)[C@](C)(O)C[C@@H](C)C(=O)[C@H](C)[C@@H](O)[C@]1(C)O`, the “activity change, negative = inhibition” value is -1.73% (inactive).

With `COc1cc(OC)c(C=CS(=O)(=O)Cc2ccc(OC)c(NCC(=O)O)c2)c(OC)c1`, the “activity change, negative = inhibition” value is 2.3% (inactive).

With `CCCCC(=O)O[C@]1(C(=O)CO)[C@@H](C)C[C@H]2[C@@H]3CCC4=CC(=O)C=C[C@]4(C)[C@@]3(F)[C@@H](O)C[C@@]21C`, the “activity change, negative = inhibition” value is -2.04% (inactive).

Take `COc1ccnc2[nH]cc(C(=O)C(=O)N3CCN(C(=O)c4ccccc4)C[C@@H]3C)c12`: the “activity change, negative = inhibition” value was 1.96% (inactive).

On to `N[C@H]1CN(c2c(F)cc3c(=O)c(C(=O)O)cn(C4C[C@@H]4F)c3c2Cl)CC12CC2` (some centres not stated), for which the “activity change, negative = inhibition” value is 0.866% [at 114 µM] (inactive).

For the molecule `C=CC(=O)Nc1cccc(Nc2nc(NC3CCC(N(C)C)CC3)nc3c2ncn3C(C)C)c1` (configuration not stated), the “activity change, negative = inhibition” value is 0.949% (inactive).

Take `C=CCNc1c(O)cc2c(O)c1C[C@@H](C)C[C@H](OC)[C@@H](O)[C@@H](C)C=C(C)[C@H](OC(N)=O)[C@@H](OC)C=CC=C(C)C(=O)N2`: the “activity change, negative = inhibition” value is -2.5% (inactive).

In the case of `CC1(C)[C@H](O[C@H]2O[C@H](C(=O)O)[C@@H](O)[C@H](O)[C@H]2O[C@@H]2O[C@H](C(=O)O)[C@@H](O)[C@H](O)[C@H]2O)CC[C@@]2(C)[C@H]1CC[C@]1(C)[C@H]2C(=O)C=C2[C@H]3C[C@@](C)(C(=O)O)CC[C@]3(C)CC[C@]21C`, the “activity change, negative = inhibition” value is 0.44% (inactive).

As for `CC[C@H](CC[C@@H](C)[C@H]1CC[C@H]2[C@@H]3CC=C4C[C@@H](O)CC[C@]4(C)[C@@H]3CC[C@]12C)C(C)C`, the “activity change, negative = inhibition” value was -7.25% (inactive).

For the molecule `CC(=O)N[C@@H]1[C@H](O[C@@H]2c3ccc(c(Cl)c3)Oc3cc4cc(c3O[C@H]3O[C@H](CO)[C@@H](O)[C@H](O)[C@H]3NC(=O)CCCCCCCC(C)C)Oc3ccc(cc3Cl)C[C@H]3NC(=O)[C@H](N)c5ccc(O)c(c5)Oc5cc(O)cc(c5)[C@H](NC3=O)C(=O)N[C@H]4C(=O)N[C@H]3C(=O)N[C@@H]2C(=O)N[C@@H](C(=O)O)c2cc(O)cc(O[C@H]4O[C@H](CO)[C@@H](O)[C@H](O)[C@H]4O)c2-c2cc3ccc2O)O[C@H](CO)[C@@H](O)[C@@H]1O`, the “activity change, negative = inhibition” value is 2.8% (inactive).

In the case of `O=C(C=CC#Cc1cccc(NS(=O)(=O)c2ccccc2)c1)NO`, the “activity change, negative = inhibition” value is 1.22% (inactive).

With `O=c1[nH]c(=O)n([C@H]2C[C@@H](O)[C@@H](CO)O2)cc1F`, the “activity change, negative = inhibition” value was -1.71% (inactive).

Turning to `C[N+]1(C)[C@@H]2C[C@@H](OC(=O)C(O)(c3cccs3)c3cccs3)C[C@H]1[C@@H]1O[C@@H]12`, the “activity change, negative = inhibition” value is -1.47% [at 114 µM] (inactive).

For the molecule `Cc1[nH]c(C=C2C(=O)Nc3ccccc32)c(C)c1CCC(=O)O`, the “activity change, negative = inhibition” value was 119% (inactive).

Consider `CC1(C)O[C@@H]2C[C@H]3[C@@H]4CCC5=CC(=O)C=C[C@]5(C)[C@@H]4[C@@H](O)C[C@]3(C)[C@]2(C(=O)CO)O1`, for which the “activity change, negative = inhibition” value was 2.53% [at 114 µM] (inactive).

In the case of `CC(C)c1cc(C(C)C)c(CC(=O)NS(=O)(=O)Oc2c(C(C)C)cccc2C(C)C)c(C(C)C)c1`, the Potency entry is “inactive”.

In the case of `O=c1[nH]c(=O)n([C@H]2C[C@@H](O)[C@@H](CO)O2)cc1C=CBr`, the “activity change, negative = inhibition” value was 1.11% (inactive).

In the case of `Cc1cn([C@@H]2O[C@H](CO)[C@@H](O)[C@H]2F)c(=O)[nH]c1=O`, the “activity change, negative = inhibition” value was -3.49% [at 114 µM] (inactive).

`Cc1ccccc1C(=O)Nc1ccc(C(=O)N2CCCC(O)c3cc(Cl)ccc32)c(C)c1` (configuration not stated): the “activity change, negative = inhibition” value is 4.08% [at 114 µM] (inactive).

As for `CCn1c(=O)c2c(nc(C=Cc3ccc(OC)c(OC)c3)n2C)n(CC)c1=O`, the “activity change, negative = inhibition” value is -11.3% (inactive).

With `NC(=O)c1ncn([C@@H]2O[C@H](CO)[C@@H](O)[C@@H]2O)c1O`, the “activity change, negative = inhibition” value was 4.77% (inactive).

Take `CN(N=O)C(=O)N[C@H]1C(O)OC(CO)[C@@H](O)[C@H]1O` (some centres not stated): the “activity change, negative = inhibition” value was 1.37% (inactive).

Turning to `C=C1C[C@@]2(O)O[C@@]3(C[C@H]2C(C)C)[C@H](C)CC[C@H]13`, the “activity change, negative = inhibition” value is 4.22% (inactive).

Regarding `NS(=O)(=O)OC[C@@H]1C[C@@H](n2ccc3c(N[C@H]4CCc5ccccc54)ncnc32)C[C@H]1O`, the “activity change, negative = inhibition” value was 1.59% (inactive).

As for `Cc1cnn(C)c1C(=O)Nc1cc(Nc2ccc3c(C=Cc4ccccn4)n[nH]c3c2)ccc1F`, the “activity change, negative = inhibition” value is -9.48% (inactive).

Turning to `N#CC(=Cc1ccc(O)c(O)c1)C(=O)NCc1ccccc1`, the “activity change, negative = inhibition” value was -4.63% (inactive).

`Cn1cc(C2=C(c3c4n(c5ccccc35)CCC(CN)C4)C(=O)NC2=O)c2ccccc21` (configuration not stated): the “activity change, negative = inhibition” value is -6.77% (inactive).

Take `O=C(C=Cc1ccc(CN(CCO)CCc2c[nH]c3ccccc23)cc1)NO`: the “activity change, negative = inhibition” value was -0.0717% (inactive).
